# In PubChem BioAssay (NCI):
# This is part of a sample that, as a whole, favours compounds with a hit. Of some 83,000 tested, about 20% had one in any assay.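 Note: values are percent growth. 100 is the growth of untreated cells, values between 100 and 0 indicate rising inhibition; between -100 and 0 indicates cell death.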 Activity calls are given as the source filed them. How the source made its calls: active means growth percent below 10; inactive means the rest.
# System: NCI-H23 lung
# Experiment: NCI-60 one-dose screen, 48 h (100 = growth as untreated, 0 = no growth, -100 = all killed)
# Details: 10 µM unless noted
row,SMILES,growth
1,COc1ccc(/C(=C\c2cc(OC)c(OC)c(OC)c2)C(=O)N2CCNCC2)cc1,102% (inactive)
2,O=c1c2sc3ncc(Cl)cc3c2nnn1-c1cccc(Cl)c1,83.8% (inactive)
3,F,41.1% [6.87 mM] (inactive)
4,CC1=C(C(=O)Nc2ccc(F)cc2)C(c2ccc(C)cc2)C2=C(CC(C)(C)CC2=O)N1 (stereo unspecified),93.4% (inactive)
5,CC[C@H](Nc1nc(N)nc(C2CC2)c1C#N)c1nc2cccc(NCc3ccc(C(=O)NO)cc3)c2c(=O)n1-c1ccccc1,-14.8% (active)
6,CC(C)N1CCN(c2ccncc2S(=O)(=O)N2CCN(C)CC2)CC1,96.8% (inactive)
7,c1ccc(C(CC2=NCCCN2)c2ccccc2)cc1,99.6% (inactive)
8,Clc1ccc2c(c1)-c1ccccc1C1=NCCN12,33.4% (inactive)
9,O=C(C=P(c1ccccc1)(c1ccccc1)c1ccccc1)CCl,-23.2% (active)
10,COc1cc(/C=C/C(=O)c2ccc(NC(=O)CSc3nnc(-c4ccc(Cl)cc4)n3-c3ccccc3)cc2)cc(OC)c1OC,55.9% (inactive)
11,OC(c1cc2cc(Cl)ccc2c2cc(C(F)(F)F)ccc12)C1CCCCN1 (stereo unspecified),-78.8% (active)
12,Clc1cc(Br)ccc1-c1ccc(CNCC2CCNCC2)o1,69.6% (inactive)
13,CN1CCN(Cc2ccc(NC(=O)c3cncc(C#Cc4ncc5cnccn45)c3)cc2C(F)(F)F)CC1,34.3% (inactive)
14,CC1=C(C(=O)Nc2ccc(F)cc2)C(c2ccc(Cl)cc2)C2=C(CC(C)(C)CC2=O)N1 (stereo unspecified),86% (inactive)
15,CCOC(=O)c1ccc(N(CCC(=O)O)C(C)=O)cc1,111% (inactive)
16,O=c1[nH]c2cc(Cl)c(Cl)cc2o1,108% (inactive)
17,CC(COC(=O)c1ccccc1)N1CC2CCC(C1)O2 (stereo unspecified),107% (inactive)
18,CC[C@H](Nc1nc(C)nc(N)c1C#N)c1nc2cccc(NCc3ccc(C(=O)NO)cc3)c2c(=O)n1-c1ccccc1,-17.5% (active)
19,Cc1cc(NC(=O)C2c3ccccc3C(=O)N(CC(C)C)C2c2cccs2)no1 (stereo unspecified),47.6% (inactive)

row,SMILES,growth
1,Clc1ccc2c(c1)-n1cccc1C(c1ccc3ccccc3c1)=NC2,74.4% (inactive)
2,CCC1CCc2nc3sc(C(=O)Nc4cccc(F)c4)c(N)c3cc2C1 (stereo unspecified),91.7% (inactive)
3,CCn1c(CN2CCN(Cc3ccccc3)CC2)nc2cc(NC(=O)c3cccs3)ccc21,-39% (active)
4,CCN(CC)CCCNc1cccc2c(C)cc(OC)nc12,90.5% (inactive)
5,COc1ccc(-c2cn(-c3cccc(C(=O)/C=C/c4ccc(O)c(OC)c4)c3)c(=O)[nH]2)cc1,62.5% (inactive)
6,COc1ccc(/C=c2\c(=O)n(-c3ccccc3)c3nn4c(n23)=NNC42CCCCC2)cc1,92.7% (inactive)
7,CCNC(=S)N(Cc1ccccc1)Cc1ccccc1,110% (inactive)
8,CCCCCCCCCCCCCCCc1cc(O)ccc1[N+](=O)[O-],79.6% (inactive)
9,COC1=CC(c2ccc[nH]2)=N/C1=C\c1[nH]c(C)c(C(=O)CCCCCCCCC(=O)O[C@H]2CC[C@H]3C4CCc5cc(O)ccc5C4CC[C@]23C)c1C (stereo partly specified),40.3% (inactive)
10,CCc1oc2ccccc2c1C(=O)c1cc(I)c(O)c(I)c1,58.5% (inactive)
11,Cc1ccc(N=CNN=C(N)N)cc1,106% (inactive)
12,CCCCN(CCCC)CCCN=c1nc2c(c(N)n1-c1ccccc1)c(=S)n(-c1ccccc1)c(=S)n2-c1ccccc1,-56.3% (active)
13,[Ag].[Ag].[NH-]S(=O)(=O)c1ccc(N=Nc2cc(N=Nc3ccc(S([NH-])(=O)=O)cc3)c3c(NC(=O)C(Cl)Cl)cccc3c2OC(=O)C(Cl)Cl)cc1.[c-]1nccs1.[c-]1nccs1,93.8% (inactive)
14,COc1cc(NCCCCC(C)N)c2nccc(C)c2c1 (stereo unspecified),89.3% (inactive)
15,COC(=O)C(C)NC1=C(Cl)C(=O)C(NC(C)C(=O)OC)=C(Cl)C1=O (stereo unspecified),101% (inactive)
16,COc1cc2nccc(Oc3ccc(NC(=O)C4(C(=O)Nc5ccc(F)cc5)CC4)cc3)c2cc1OC(=O)c1ccc(N)cc1,37.8% (inactive)
17,O=C(NO)c1ccc(NCc2csc3ccccc23)cc1,48.5% (inactive)
18,COc1ccc2[nH]c(O)c(/C=c3/ccc4c(c3)N=C(c3ccc(F)cc3)N=4)c2c1,71.7% (inactive)
19,CCN(CC)CCCC(C)N/C(c1cccc(OC)c1)=c1\c(=O)[nH]n(-c2c3ccccc3nc3ccccc23)c(=O)\c1=C(/NC(C)CCCN(CC)CC)c1cccc(OC)c1 (stereo unspecified),-26.3% (active)

# System: NCI-H226 lung
# Experiment: as above
# Details: 10 µM unless noted
row,SMILES,growth
1,COc1ccc(/C(=C\c2cc(OC)c(OC)c(OC)c2)C(=O)N2CCNCC2)cc1,94% (inactive)
2,O=c1c2sc3ncc(Cl)cc3c2nnn1-c1cccc(Cl)c1,33.4% (inactive)
3,F,90.6% [6.87 mM] (inactive)
4,CC1=C(C(=O)Nc2ccc(F)cc2)C(c2ccc(C)cc2)C2=C(CC(C)(C)CC2=O)N1 (stereo unspecified),89.8% (inactive)
5,CC[C@H](Nc1nc(N)nc(C2CC2)c1C#N)c1nc2cccc(NCc3ccc(C(=O)NO)cc3)c2c(=O)n1-c1ccccc1,-21.9% (active)
6,CC(C)N1CCN(c2ccncc2S(=O)(=O)N2CCN(C)CC2)CC1,89.7% (inactive)
7,c1ccc(C(CC2=NCCCN2)c2ccccc2)cc1,98% (inactive)
8,Clc1ccc2c(c1)-c1ccccc1C1=NCCN12,24.7% (inactive)
9,O=C(C=P(c1ccccc1)(c1ccccc1)c1ccccc1)CCl,-70.7% (active)
10,COc1cc(/C=C/C(=O)c2ccc(NC(=O)CSc3nnc(-c4ccc(Cl)cc4)n3-c3ccccc3)cc2)cc(OC)c1OC,82% (inactive)
11,OC(c1cc2cc(Cl)ccc2c2cc(C(F)(F)F)ccc12)C1CCCCN1 (stereo unspecified),-73% (active)
12,Clc1cc(Br)ccc1-c1ccc(CNCC2CCNCC2)o1,48.4% (inactive)
13,CN1CCN(Cc2ccc(NC(=O)c3cncc(C#Cc4ncc5cnccn45)c3)cc2C(F)(F)F)CC1,-7.4% (active)
14,CC1=C(C(=O)Nc2ccc(F)cc2)C(c2ccc(Cl)cc2)C2=C(CC(C)(C)CC2=O)N1 (stereo unspecified),84.1% (inactive)
15,CCOC(=O)c1ccc(N(CCC(=O)O)C(C)=O)cc1,102% (inactive)
16,O=c1[nH]c2cc(Cl)c(Cl)cc2o1,90.5% (inactive)
17,CC(COC(=O)c1ccccc1)N1CC2CCC(C1)O2 (stereo unspecified),98.2% (inactive)
18,CC[C@H](Nc1nc(C)nc(N)c1C#N)c1nc2cccc(NCc3ccc(C(=O)NO)cc3)c2c(=O)n1-c1ccccc1,-3.97% (active)
19,Cc1cc(NC(=O)C2c3ccccc3C(=O)N(CC(C)C)C2c2cccs2)no1 (stereo unspecified),103% (inactive)

row,SMILES,growth
1,Clc1ccc2c(c1)-n1cccc1C(c1ccc3ccccc3c1)=NC2,146% (inactive)
2,CCC1CCc2nc3sc(C(=O)Nc4cccc(F)c4)c(N)c3cc2C1 (stereo unspecified),85.2% (inactive)
3,CCn1c(CN2CCN(Cc3ccccc3)CC2)nc2cc(NC(=O)c3cccs3)ccc21,-35.5% (active)
4,CCN(CC)CCCNc1cccc2c(C)cc(OC)nc12,91% (inactive)
5,COc1ccc(-c2cn(-c3cccc(C(=O)/C=C/c4ccc(O)c(OC)c4)c3)c(=O)[nH]2)cc1,93.6% (inactive)
6,COc1ccc(/C=c2\c(=O)n(-c3ccccc3)c3nn4c(n23)=NNC42CCCCC2)cc1,75.8% (inactive)
7,CCNC(=S)N(Cc1ccccc1)Cc1ccccc1,114% (inactive)
8,CCCCCCCCCCCCCCCc1cc(O)ccc1[N+](=O)[O-],96.9% (inactive)
9,COC1=CC(c2ccc[nH]2)=N/C1=C\c1[nH]c(C)c(C(=O)CCCCCCCCC(=O)O[C@H]2CC[C@H]3C4CCc5cc(O)ccc5C4CC[C@]23C)c1C (stereo partly specified),24.9% (inactive)
10,CCc1oc2ccccc2c1C(=O)c1cc(I)c(O)c(I)c1,74.8% (inactive)
11,Cc1ccc(N=CNN=C(N)N)cc1,92% (inactive)
12,CCCCN(CCCC)CCCN=c1nc2c(c(N)n1-c1ccccc1)c(=S)n(-c1ccccc1)c(=S)n2-c1ccccc1,-82.5% (active)
13,[Ag].[Ag].[NH-]S(=O)(=O)c1ccc(N=Nc2cc(N=Nc3ccc(S([NH-])(=O)=O)cc3)c3c(NC(=O)C(Cl)Cl)cccc3c2OC(=O)C(Cl)Cl)cc1.[c-]1nccs1.[c-]1nccs1,90.8% (inactive)
14,COc1cc(NCCCCC(C)N)c2nccc(C)c2c1 (stereo unspecified),93.2% (inactive)
15,COC(=O)C(C)NC1=C(Cl)C(=O)C(NC(C)C(=O)OC)=C(Cl)C1=O (stereo unspecified),100% (inactive)
16,COc1cc2nccc(Oc3ccc(NC(=O)C4(C(=O)Nc5ccc(F)cc5)CC4)cc3)c2cc1OC(=O)c1ccc(N)cc1,55.7% (inactive)
17,O=C(NO)c1ccc(NCc2csc3ccccc23)cc1,64.8% (inactive)
18,COc1ccc2[nH]c(O)c(/C=c3/ccc4c(c3)N=C(c3ccc(F)cc3)N=4)c2c1,85.4% (inactive)
19,CCN(CC)CCCC(C)N/C(c1cccc(OC)c1)=c1\c(=O)[nH]n(-c2c3ccccc3nc3ccccc23)c(=O)\c1=C(/NC(C)CCCN(CC)CC)c1cccc(OC)c1 (stereo unspecified),-25.2% (active)
